In the supplement of paper PMC10849652 one finds log2 fold change data, which are given here for 7 targets.

The full data set covers some 7,900 targets. This sample favours those with a hit. About 0.6% of all pairs of compound and target were hits. A number with no mark means an inactive call.

What all share (assay): log2 fold change, soluble protein after heating vs DMSO (PISA); higher = thermal stabilisation; K562 cells, 10 uM, 30 min; active = over 0.2 and 3.5 SD of the protein, either way, in both replicates (recomputed)
Compound in experiment [1]: C1=CC=C(C=C1)[C@H](COC2=CC3=C(C=C2)NC(=O)N3)NC(=O)C4=CC=CN(C4=O)CC5=CC(=C(C=C5)F)F
In short, it runs like this:
(§1)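 K562 cells at 2×10^6 cells/mL were treated with 10 μM compound for 30 min. Aliquots were heated for 3 min across 48°C-58°C, pooled, and extracted in PBS with 0.5% NP-40 at 4°C; soluble protein was the supernatant after 21,000xg for 90 min. Soluble protein was quantified by TMTpro 16plex LC-MS/MS with channel sums equalised, and reported as log2 fold change in thermal stability against DMSO controls, with values from duplicates.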

Compound in experiment [2]: CC1=C(SC2=C1C(=N[C@H](C3=NN=C(N32)C)CC(=O)N)C4=CC=C(C=C4)Cl)C
In short, it runs like this:
as §1

Compound in experiment [3]: CC1=C2C(=CC=C1)N=C(N(C2=O)C3=CC=CC=C3C)CN4C=NC5=C(N=CN=C54)N
In short, it runs like this:
as §1

Compound in experiment [4]: Cc1sc2c(c1C)C(c1ccc(Cl)cc1)=N[C@@H](CC(=O)OC(C)(C)C)c1nnc(C)n1-2
In short, it runs like this: as §1

Compound in experiment [5]: c1ccc([C@@H]2C[C@H]2NC2CCNCC2)cc1
The method, boiled down: as §1

UniProt O15228, sequence (O15228 whole entry, looked up): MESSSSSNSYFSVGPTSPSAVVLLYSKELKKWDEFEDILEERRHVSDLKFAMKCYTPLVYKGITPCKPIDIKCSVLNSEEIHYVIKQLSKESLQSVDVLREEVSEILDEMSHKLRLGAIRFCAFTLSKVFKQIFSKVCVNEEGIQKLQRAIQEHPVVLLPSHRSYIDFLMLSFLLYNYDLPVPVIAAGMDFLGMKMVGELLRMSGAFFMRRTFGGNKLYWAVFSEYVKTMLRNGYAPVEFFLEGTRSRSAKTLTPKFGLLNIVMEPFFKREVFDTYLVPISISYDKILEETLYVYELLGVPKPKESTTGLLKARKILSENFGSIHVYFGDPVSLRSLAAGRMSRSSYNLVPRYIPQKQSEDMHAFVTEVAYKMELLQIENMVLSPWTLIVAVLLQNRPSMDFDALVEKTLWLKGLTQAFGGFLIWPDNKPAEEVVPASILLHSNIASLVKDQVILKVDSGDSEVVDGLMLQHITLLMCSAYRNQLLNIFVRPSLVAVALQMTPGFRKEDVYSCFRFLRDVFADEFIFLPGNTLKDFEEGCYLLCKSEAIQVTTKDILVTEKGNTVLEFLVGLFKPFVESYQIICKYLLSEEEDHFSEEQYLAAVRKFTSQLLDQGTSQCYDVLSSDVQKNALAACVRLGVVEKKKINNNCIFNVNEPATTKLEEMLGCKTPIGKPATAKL
UniProt Q9UK97, sequence (Q9UK97 whole entry, looked up): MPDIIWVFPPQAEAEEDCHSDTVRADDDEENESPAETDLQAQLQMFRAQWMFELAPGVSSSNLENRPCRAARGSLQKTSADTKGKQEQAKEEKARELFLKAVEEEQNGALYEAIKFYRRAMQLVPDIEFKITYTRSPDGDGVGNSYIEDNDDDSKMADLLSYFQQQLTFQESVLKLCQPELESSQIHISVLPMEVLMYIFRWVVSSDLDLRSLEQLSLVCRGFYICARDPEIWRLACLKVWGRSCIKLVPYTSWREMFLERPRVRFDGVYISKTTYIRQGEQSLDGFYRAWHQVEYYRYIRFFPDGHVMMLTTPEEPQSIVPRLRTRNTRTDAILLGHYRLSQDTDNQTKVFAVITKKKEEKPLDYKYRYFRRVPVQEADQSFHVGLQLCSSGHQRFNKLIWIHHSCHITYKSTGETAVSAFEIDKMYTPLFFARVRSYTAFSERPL
UniProt Q5SSJ5, sequence (Q5SSJ5 whole entry, looked up): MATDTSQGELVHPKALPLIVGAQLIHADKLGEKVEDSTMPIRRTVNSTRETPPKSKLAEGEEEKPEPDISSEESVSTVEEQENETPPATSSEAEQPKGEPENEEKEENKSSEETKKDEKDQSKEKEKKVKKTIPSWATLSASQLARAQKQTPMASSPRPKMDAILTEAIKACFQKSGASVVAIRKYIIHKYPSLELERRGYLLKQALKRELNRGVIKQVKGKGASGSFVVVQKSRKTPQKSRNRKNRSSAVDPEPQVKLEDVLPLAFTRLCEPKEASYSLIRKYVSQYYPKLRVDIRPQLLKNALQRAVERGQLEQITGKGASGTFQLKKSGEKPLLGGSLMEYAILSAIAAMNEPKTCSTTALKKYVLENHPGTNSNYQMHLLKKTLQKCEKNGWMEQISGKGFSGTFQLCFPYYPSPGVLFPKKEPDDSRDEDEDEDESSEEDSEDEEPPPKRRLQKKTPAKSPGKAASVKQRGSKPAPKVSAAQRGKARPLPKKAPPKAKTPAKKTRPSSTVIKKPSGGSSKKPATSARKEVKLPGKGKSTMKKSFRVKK
UniProt Q9NRD1, sequence (Q9NRD1 whole entry, looked up): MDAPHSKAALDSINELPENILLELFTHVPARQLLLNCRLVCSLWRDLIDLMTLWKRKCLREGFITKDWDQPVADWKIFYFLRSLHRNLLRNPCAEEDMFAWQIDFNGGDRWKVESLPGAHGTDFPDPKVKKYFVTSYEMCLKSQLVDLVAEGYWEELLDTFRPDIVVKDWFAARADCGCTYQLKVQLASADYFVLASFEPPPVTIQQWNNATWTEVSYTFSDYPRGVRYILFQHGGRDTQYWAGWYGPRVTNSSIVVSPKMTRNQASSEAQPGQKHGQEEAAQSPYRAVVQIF
UniProt Q7Z4H3, sequence (Q7Z4H3 whole entry, looked up): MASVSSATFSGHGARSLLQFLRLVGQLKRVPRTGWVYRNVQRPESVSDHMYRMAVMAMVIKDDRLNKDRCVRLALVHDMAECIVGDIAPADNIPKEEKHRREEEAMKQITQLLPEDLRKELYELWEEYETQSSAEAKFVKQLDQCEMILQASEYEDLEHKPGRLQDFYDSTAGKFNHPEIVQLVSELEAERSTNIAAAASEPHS
UniProt P37268, sequence (P37268 whole entry, looked up): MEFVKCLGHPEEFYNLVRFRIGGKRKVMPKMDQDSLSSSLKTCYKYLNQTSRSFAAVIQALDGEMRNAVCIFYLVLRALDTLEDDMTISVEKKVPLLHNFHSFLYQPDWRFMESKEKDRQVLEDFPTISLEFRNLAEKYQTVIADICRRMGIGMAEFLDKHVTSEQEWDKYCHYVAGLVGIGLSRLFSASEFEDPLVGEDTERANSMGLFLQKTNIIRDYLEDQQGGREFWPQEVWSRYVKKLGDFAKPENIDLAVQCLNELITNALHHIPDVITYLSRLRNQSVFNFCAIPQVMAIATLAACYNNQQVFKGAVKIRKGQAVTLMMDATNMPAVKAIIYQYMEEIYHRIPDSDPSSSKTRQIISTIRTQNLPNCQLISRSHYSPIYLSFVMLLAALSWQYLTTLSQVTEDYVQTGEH

In the case of HDDC2 (UniProt Q7Z4H3), the log2 fold change in experiment [1] is 0.009; in experiment [2], 0.057; in experiment [3], -0.012; in experiment [4] it was -0.071; in experiment [5], -0.038.

As to FDFT1 (UniProt P37268), the log2 fold change was -0.064 in experiment [1]; 0.319 (active) in experiment [2]; 0.089 in experiment [3]; 0.109 in experiment [4]; -0.021 in experiment [5].

HSPA8 (UniProt E9PN89): the log2 fold change is 0 in experiment [1]; 0.094 in experiment [2]; 0.123 in experiment [3]; 0.133 in experiment [4]; 0.104 in experiment [5].

Take FBXO6 (UniProt Q9NRD1): the log2 fold change in experiment [1] is 0.013; in experiment [2] it was 0.087; in experiment [3] it was 0.041; in experiment [4] it was -0.041; in experiment [5], -0.032.

As for GNPAT (UniProt O15228), the log2 fold change in experiment [1] is -0.034; in experiment [2], 0.043; in experiment [3] it was 0.07; in experiment [4] it was -0.01; in experiment [5], -0.036.

For HP1BP3 (UniProt Q5SSJ5), the log2 fold change in experiment [1] was 0.015; in experiment [2], -0.04; in experiment [3], 0.087; in experiment [4] it was 0.142; in experiment [5], 0.011.

Turning to FBXO9 (UniProt Q9UK97), the log2 fold change in experiment [1] was -0.011; in experiment [2], 0.23; in experiment [3] it was 0.016; in experiment [4], 0.161; in experiment [5], 0.07.
